The results in this text go back to PubChem BioAssay AID1347142 (National Center for Advancing Translational Sciences (NCATS), 2019).

The target in this assay is N-terminal Xaa-Pro-Lys N-methyltransferase 1 (Homo sapiens) (UniProt Q9BV86). Put plainly: qHTS Assay for Inhibitors of N-terminal methyltransferase 1 (NTMT1): ThioGlo3 Assay Confirmatory Screen, Round 1. The settings on record: NTMT1 SAHH-coupled ThioGlo3 fluorescence, 30 min; series mostly up to 56.8 µM. The method in brief:
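Human NTMT1 at 125 nM was preincubated 1 min at room temperature with compounds at various concentrations or 1 uM RCC1-6 control. Substrate mix (100 uM SAM, 10 uM SAHH, 15 uM ThioGlo3) was added, and fluorescence (Ex 340/Em 450 nm) was read at start and after 30 min, normalized to background.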

Records with an inconclusive call do not appear. Unmarked numbers belong to inactive results. Calls of active or inactive are those of the source. The call rests on the fitted dose curve; in most records, active means well fitted inhibition curve with a large enough effect; inconclusive means small, poorly fitted or top-dose-only effect; inactive means no such curve, though single readings can be large or run the other way.
Further: nearly all actives have a fitted effect of over 80% in size.
Potency means the concentration at half of the fitted maximal effect.
Wherever activity change, negative = inhibition is given: 0% is about no effect.

Sequence of N-terminal Xaa-Pro-Lys N-methyltransferase 1 (Homo sapiens) (Q9BV86 whole entry, looked up): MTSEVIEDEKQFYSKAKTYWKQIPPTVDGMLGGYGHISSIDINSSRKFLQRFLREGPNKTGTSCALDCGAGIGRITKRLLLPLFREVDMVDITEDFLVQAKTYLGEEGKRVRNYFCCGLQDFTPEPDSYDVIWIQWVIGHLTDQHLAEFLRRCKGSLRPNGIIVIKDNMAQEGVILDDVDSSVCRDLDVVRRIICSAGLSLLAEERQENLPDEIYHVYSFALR

As for `COc1cc2c(NC3CCN(C(C)C)CC3)nc(N3CCCN(C)CC3)nc2cc1OCCCN1CCCCC1`, the Potency is 24.1 µM (active). On the same count and under the same terms, with `Nc1nc(Cl)nc2c1ncn2[C@@H]1O[C@H](COP(=O)(O)OP(=O)(O)OP(=O)(O)O)C(O)[C@H]1O` (stereo not given in full) the figure was 21.5 µM (active); with `OC[C@@H]1O[C@@H](n2cnc3c(NCc4ccco4)ncnc32)[C@H](O)[C@H]1O`, 24.1 µM (active). Same read-out and setting: the result for `OC[C@H]1O[C@@H](n2cnc3c(NCc4ccccc4)ncnc32)[C@H](O)[C@@H]1O` reads “inactive”; that for `CSCC1OC(n2cnc3c(N)ncnc32)C(O)C1O` (stereo not given), “inactive”; that for `COc1cc2c(NC3CCN(C)CC3)cc(N3CCCCN(C)CC3)cc2cc1OCCOCCN(C)C`, 27.1 µM (active). On the same count and under the same terms, the result for `COc1cc2nc(N3CCCN(C)CC3)nc(NC3CCNCC3)c2cc1OC` reads 21.5 µM (active); that for `COc1cc2nc(N3CCOCC3)nc(NC3CC3)c2cc1OC`, 27.1 µM (active). With `COc1cc2nc(N3CCN(C)CC3)nc(NCCC3CC3)c2cc1OC`, the Potency was 24.1 µM (active). For the molecule `COc1cc2c(NC3CCN(C(C)C)CC3)nc(N3CCCN(C4CCCCC4)CC3)nc2cc1OCCCN1CCCCC1`, the Potency is 24.1 µM (active).

As for `CSc1ncnc2c1ncn2C1OC(CO)C(O)C1O` (stereo not given), the Potency result is “inactive”. The same measure, in the same setting: with `CNC(=O)[C@H]1O[C@H](n2cnc3c(NCc4cccc(I)c4)ncnc32)[C@@H](O)[C@@H]1O` the entry was “inactive”. As to `CCN1CCN(c2nc(NC3CC3)c3cc(OC)c(OC)cc3n2)CC1`, the Potency was 24.1 µM (active). Same read-out and setting: the result for `COc1cc2c(NC3CCN(CC4CCCCC4)CC3)nc(N3CCCN(C(C)C)CC3)nc2cc1OCCCN1CCCCC1` reads 24.1 µM (active); that for `CNc1nc(N2CCN(C)CC2)nc2cc(OC)c(OC)cc12`, 24.1 µM (active).

For `COc1cc2nc(N3CCN(C)CC3)nc(NC3CCN(Cc4ccccc4)CC3)c2cc1OC`, the Potency is 24.1 µM (active). Same read-out and setting: with `Nc1ncnc2c1nc(Br)n2C1CC(O)C(CO)O1` (stereo not given) the entry was “inactive”; with `CNc1nc2c(N)ncnc2n1[C@@H]1O[C@@H]2COP(=O)(O)O[C@H]2[C@H]1O`, “inactive”. The same measure, in the same setting: with `CCCN(C)CCCOc1cc2nc(N3CCCN(C)CC3)nc(NC3CCN(C)CC3)c2cc1OC` the figure was 27.1 µM (active); with `COc1cc2nc(N3CCN(C)CC3)nc(NCCCN(C)C)c2cc1OC`, 27.1 µM (active); with `COc1cc2c(NC3CCN(C4CCCCC4)CC3)nc(N3CCCCCC3)nc2cc1OCCCN1CCCCC1`, 24.1 µM (active). On the same count and under the same terms, with `Nc1ncnc2c1ncn2[C@@H]1O[C@H](C(=O)NC2CC2)[C@@H](O)[C@H]1O` the entry was “inactive”. For the molecule `O=c1[nH]cnc2c1ncn2[C@@H]1O[C@H](CO)[C@@H](O)[C@H]1O`, the Potency entry was “inactive”. On to `COc1cc2c(NC3CCN(C4CCCCC4)CC3)nc(N3CCCN(C)CC3)nc2cc1OCCCN1CCCCC1`, for which the Potency is 24.1 µM (active). On the same count and under the same terms, the result for `COc1cc2nc(N3CCOCC3)nc(NC3CCN(Cc4ccccc4)CC3)c2cc1OC` reads 27.1 µM (active).

`COc1cc2c(NC3CCN(C)CC3)nc(N3CCN(C)CC3)nc2cc1OCCCN(C)C`: the Potency is 24.1 µM (active). For `COc1cc2c(NC3CCN(C)CC3)nc(N3CCCN(C)CC3)nc2cc1OCCN(C)C`, the Potency was 21.5 µM (active). Same read-out and setting: the result for `COc1cc2nc(N(C)C)nc(NC3CCN(C)CC3)c2cc1OC` reads 24.1 µM (active); that for `COc1cc2nc(NC3CCN(Cc4ccccc4)CC3)nc(N3CCCN(C)CC3)c2cc1OC`, 24.1 µM (active). On the same count and under the same terms, with `COc1cc2c(NC3CCN(C4CCCCC4)CC3)nc(N3CCCCC3)nc2cc1OCCCN1CCCCC1` the figure was 24.1 µM (active).

For the molecule `COc1cc2nc(N3CCCN(C)CC3)nc(NC3CCCCC3)c2cc1OC`, the Potency is 27.1 µM (active). `CCN(c1cc(-c2ccc(CN3CCOCC3)cc2)cc(C(=O)NCc2c(C)cc(C)[nH]c2=O)c1C)C1CCOCC1`: the Potency result is “inactive”.

For the molecule `CNc1ncnc2c1ncn2[C@@H]1O[C@H](CO)[C@@H](O)[C@@H]1O`, the Potency result was “inactive”. The same measure, in the same setting: the result for `OC[C@H]1O[C@@H](n2cnc3c(NC4CCCCC4)ncnc32)[C@H](O)[C@@H]1O` reads “inactive”. For the molecule `Nc1nc(Cl)nc2c1ncn2[C@@H]1O[C@H](CO)[C@H](O)[C@H]1O`, the Potency result was “inactive”. On the same count and under the same terms, with `COc1cc2nc(N3CCN(C)CC3)nc(N3CCN(C(C)=O)CC3)c2cc1OC` the figure was 21.5 µM (active). Same read-out and setting: the result for `COc1cc2nc(N3CCOCC3)nc(NC(C)C)c2cc1OC` reads 24.1 µM (active); that for `COc1cc2c(NC3CCN(CC4CCCCC4)CC3)nc(N3CCCCC3)nc2cc1OCCOCCN(C)C`, 24.1 µM (active); that for `COc1cc2c(NC3CCN(C)CC3)nc(N3CCCCC3)nc2cc1OCCOCCN(C)C`, 24.1 µM (active).

As for `C=C1OC(CO)(n2cnc3c(N)ncnc32)C(O)C1O` (stereo not given), the Potency result is “inactive”. The same measure, in the same setting: the result for `COc1cc2nc(N3CCCN(C)CC3)nc(NC3CCN(Cc4ccccc4)CC3)c2cc1OC` reads 27.1 µM (active); that for `COc1cc2c(NC3CCN(C(C)C)CC3)nc(N3CCCN(C)CC3)nc2cc1OCCCN(C)C`, 24.1 µM (active). As for `Nc1nc2c([nH]c(=O)n2[C@@H]2O[C@H](CO)[C@@H](O)[C@H]2O)c(=O)[nH]1`, the activity change, negative = inhibition was 16.6% [at 6.3 µM]. In the case of `COc1cc2c(NC3CCN(C4CCCCC4)CC3)nc(N3CCCN(C)CC3)nc2cc1OCCOCCN(C)C`, the Potency is 27.1 µM (active).

`C=C1O[C@@](CO)(n2cnc3c(N)ncnc32)[C@H](O)[C@@H]1O`: the Potency result was “inactive”.

Take `Nc1ncnc2c1ncn2[C@@H]1O[C@H](CSCC[C@H](N)C(=O)O)[C@@H](O)[C@H]1O`: the Potency result was “inactive”.

For the molecule `COc1cc2nc(N3CCN(C)CC3)nc(NC(C)C)c2cc1OC`, the Potency was 21.5 µM (active).

Take `NCCNC(=O)Cc1ccc(NC(=O)Cc2ccc(Nc3ncnc4c3ncn4[C@@H]3O[C@H](CO)[C@@H](O)[C@H]3O)cc2)cc1`: the Potency entry is “inactive”. Regarding `Nc1ncnc2c1ncn2C1C[C@H](O)[C@@H](CO)O1` (stereo not given in full), the Potency entry was “inactive”. On the same count and under the same terms, with `COc1cc2c(NC3CCN(C(C)C)CC3)nc(N3CCCCC3)nc2cc1OCCCN1CCCCC1` the figure was 21.5 µM (active); with `CCCCC#Cc1nc(NC)c2ncn([C@@H]3O[C@H](CO)[C@@H](O)C3O)c2n1` (stereo not given in full), 8.57 µM (active).

Take `COc1cc2nc(N3CCN(C(C)=O)CC3)nc(NC3CC3)c2cc1OC`: the Potency is 21.5 µM (active). The same measure, in the same setting: the result for `Nc1ncnc2c1ncn2[C@@H]1O[C@H](COP(=O)(O)O)[C@@H](O)[C@@H]1O` reads “inactive”. On to `COc1cc2c(NC3CCN(C)CC3)nc(N3CCCN(C)CC3)nc2cc1OCc1ccccc1`, for which the Potency is 19.2 µM (active). The same measure, in the same setting: with `COc1cc2c(NC3CCN(C)CC3)nc(N3CCCN(C)CC3)nc2cc1OCCCN1CCCCC1` the figure was 24.1 µM (active); with `COc1cc2c(NC3CCN(C(C)C)CC3)nc(N3CCC(F)(F)CC3)nc2cc1OCCCN1CCCC1`, 24.1 µM (active); with `COc1cc2c(NC3CCN(C)CC3)nc(N3CCCN(C)CC3)nc2cc1OCCCN1CCCC1`, 27.1 µM (active). Still for that read-out and setting: with `CCN1CCCN(c2nc(NC3CCN(C(C)C)CC3)c3cc(OC)c(OCCCN4CCCCC4)cc3n2)CC1` the figure was 24.1 µM (active); with `CNc1ncnc2c1ncn2[C@@H]1O[C@H](CO)C(O)[C@H]1O` (stereo not given in full), “inactive”. Still for that read-out and setting: with `Nc1nc(Nc2ccccc2)nc2c1ncn2[C@@H]1O[C@@H](CO)[C@H](O)[C@H]1O` the entry was “inactive”; with `NC[C@H]1O[C@@H](n2cnc3c(N)ncnc32)[C@H](O)[C@@H]1O`, “inactive”; with `CNc1ncnc2c1ncn2[C@@H]1O[C@H](COP(=O)(O)O)[C@@H](O)[C@H]1O`, “inactive”. Regarding `COc1cc2nc(N3CCCCC3)nc(NC3CC3)c2cc1OC`, the Potency is 24.1 µM (active).

As to `COc1cc2nc(N3CCCN(C)CC3)nc(NC3CCN(C)C3)c2cc1OC` (stereo not given), the Potency was 24.1 µM (active).

For `COc1cc2c(NC3CCN(C)CC3)nc(N3CCCCC3)nc2cc1OCCCN(C)C`, the Potency entry was “inactive”. Still for that read-out and setting: with `Cc1ccccc1CNc1ncnc2c1ncn2[C@@H]1O[C@H](CO)[C@@H](O)[C@H]1O` the figure was 27.1 µM (active); with `Nc1nc2c(ncn2[C@@H]2O[C@H](CO)[C@@H](O)[C@H]2O)c(=O)[nH]1`, “inactive”; with `COc1cc2c(NC3CCN(C(C)C)CC3)nc(N3CCCN(CC4CCCCC4)CC3)nc2cc1OCCCN1CCCCC1`, 24.1 µM (active). On the same count and under the same terms, with `COc1cc2nc(N3CCCN(C)CC3)nc(N3CCN(C)CC3)c2cc1OC` the figure was 8.57 µM (active); with `CC[C@H](C)n1cc(C)c2c(C(=O)NCc3c(C)cc(C)[nH]c3=O)cc(-c3ccc(N4CCNCC4)nc3)cc21`, 21.5 µM (active).
